FECH inh: inhibitors of human ferrochelatase; P22830; purified FECH, Ni-mesoporphyrin absorbance 550 nm; calls only at 10 µM (by protocol); actives 3.3% (n = 20,000); AID 1671448;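 active = enzyme reaction rate more than 3 SD below the solvent-only control wells on the same plate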;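 note: lower slope than DMSO wells means FECH inhibition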
Target sequence (P22830 whole entry, looked up): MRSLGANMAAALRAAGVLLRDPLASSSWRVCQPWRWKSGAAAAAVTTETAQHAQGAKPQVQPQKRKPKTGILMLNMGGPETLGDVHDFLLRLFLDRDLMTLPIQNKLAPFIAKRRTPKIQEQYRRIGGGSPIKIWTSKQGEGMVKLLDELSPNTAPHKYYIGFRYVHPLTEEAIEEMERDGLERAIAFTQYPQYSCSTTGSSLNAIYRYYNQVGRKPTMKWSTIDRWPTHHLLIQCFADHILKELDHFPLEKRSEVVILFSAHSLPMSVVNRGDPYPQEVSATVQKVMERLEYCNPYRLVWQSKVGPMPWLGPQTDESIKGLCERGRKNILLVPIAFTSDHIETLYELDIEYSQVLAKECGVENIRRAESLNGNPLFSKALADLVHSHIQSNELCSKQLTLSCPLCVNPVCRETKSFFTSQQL
Active calls of the source: *; i = inactive; + = active, no number. The sample as a whole holds a higher share of hits than the screen did.

SMILES	FECH inh
CCCc1oncc1C(=O)NC1CC(=O)N(CCc2ccc(F)cc2)C1 (stereo not given)	i
CCOC(=O)C1CCN(S(=O)(=O)c2cc3c(cc2Cl)NC(=O)CO3)CC1	i
CCOc1ccccc1CNC(=O)Cn1nc(N2CCN(c3ccc(F)cc3)CC2)ccc1=O	i
Cn1c(=O)c(C(=O)N2CCN(c3ncccn3)CC2)nc2ccccc21	i
CCC(C(=O)Nc1ccc(Nc2nc(C)cc(N(C)C)n2)cc1)c1ccccc1 (stereo not given)	+
c1cc(-c2nccn2CCn2ccnc2)c2cccnc2c1	i
CN(C)S(=O)(=O)CCNC1CCN(Cc2ccccc2)CC1	i
O=C(CN1C(=O)c2ccccc2S1(=O)=O)NCc1ccc2c(c1)OCO2	i
O=C(O)COc1ccccc1CN1CC(c2ccncc2)C1	i
OCCCNc1nc(Nc2ccccc2)c2cnn(-c3ccccc3)c2n1	i
COc1ccc(OC)c(Nc2c(-c3ccc4c(c3)CCCC4)c(=O)c2=O)c1	i
Cc1nc(C(C)C)cc(N2CCCC(OCc3ccccn3)C2)n1 (stereo not given)	i
Cc1ccc(NC(=O)CN2CCN(Cc3ccccc3)S2(=O)=O)cc1C	i
CCOc1ccc(NCc2cc(=O)n3[nH]c(-c4ccc(C(C)(C)C)cc4)nc3n2)cc1	+
COc1ccc(OC)c(Nc2nc(NCc3ccccc3Cl)nc3c2cnn3-c2ccccc2)c1	+
Cc1cc(Sc2ccccc2NC(=O)COc2ccc(Cl)cc2)n2nc(-c3ccccc3)nc2n1	i
CCc1c(C)nc2ncnn2c1Sc1ccc(NC(=O)c2cccs2)cc1	i
Cc1cc(N(C)Cc2nc3ccccc3n2C)nc(-c2cccnc2)n1	i
Cn1cc(CN(Cc2ccc(CO)o2)C2CC2)cn1	+
Cc1ccc(-n2c(CN3CCN(S(=O)(=O)c4ccccc4)CC3)nc3cccnc32)cc1	i
CN(Cc1ccc(C(=O)Nc2ccc3c(c2)ncn3C)cc1)Cc1cnccn1	i
CCCNC(=O)c1nc[nH]c1C(=O)NCC1CCCCC1	i
CC(C)CCNC(=O)c1nc[nH]c1C(=O)NCc1ccccc1	i
Cc1c(Cl)cccc1Nc1cc(C(C)C)nc2nc(-c3cccnc3)nn12	i
CCc1ccc(-c2nccn2-c2cccnc2OC)o1	i
SMILES	FECH inh
Cc1ccn2c(=O)cc(COc3cccc(NC(=O)c4cccc(Br)c4)c3)nc2c1	i
CCCc1cc(=O)n2[nH]c(CNc3ccccc3Cl)nc2n1	i
Cc1ccccc1C(=O)N1CCc2c(c(C(=O)NCc3ccccc3)nn2C)C1	i
CC(c1ccc(C(=O)NCc2cc(F)ccc2F)o1)N1CCCCC1 (stereo not given)	i
C=CCn1cc(CN2CCC(c3nc(-c4ccccc4)no3)CC2)c(C)n1	i
COc1cccc(Cn2c(CNC(=O)c3ccc(OC)cc3OC)nc3cccnc32)c1	+
O=C(NCCN1N=C(c2ccccc2)CCC1=O)c1cccc2ccnn12	+
CCOc1ccc(Nc2nc(N(CC)CC)nc3c2cnn3-c2ccccc2)cc1	i
COc1ccc(Cn2c(CNS(=O)(=O)c3ccc(Cl)cc3)nc3cccnc32)cc1	i
CN(CCOc1ccccc1)c1ncnc2[nH]ccc12	+
Cc1ccccc1-c1noc(CN2CCCC3(CC2)CNC(=O)O3)n1 (stereo not given)	i
CCOc1ccc(C(=O)Nc2ccc(Nc3nc(C)cc(N(C)C)n3)cc2)cc1	i
Cc1onc(-c2ccccc2Cl)c1C(=O)N1CC(c2ccncc2)C1	i
Cc1cc(C)n2nc(CN(C(=O)Cc3ccccc3)c3ccc(F)cc3)nc2n1	i
CCOc1ncccc1CNc1nc(-c2cccnc2)nc2c1CCNC2	i
Cc1ccc(C2=CC(c3ccc(Cl)cc3)n3nc(NC(=O)C(C)C)nc3N2)cc1 (stereo not given)	i
O=C(CN1c2ccc(F)cc2-c2ccccc2S1(=O)=O)NCCCN1CCOCC1	i
O=C(CN1c2ccc(F)cc2-c2ccccc2S1(=O)=O)NCCN1CCOCC1	i
COCCCNC(=O)c1cccn1-c1nnc(N2CCCCC2)s1	i
Clc1ccccc1CNc1ncnc2oc3c(c12)CCCC3	+
Cc1ccc(N(Cc2nc3nc(C)cc(C)n3n2)C(=O)C2CCCCC2)cc1	i
O=C1NCC2(CCCN(Cc3cc4c(cc3Cl)OCO4)CC2)O1 (stereo not given)	i
COc1ccc(S(=O)(=O)N2CCN(c3nc(C)cc(N4CCCCC4)n3)CC2)cc1C	i
CCN(CCO)c1nc(Nc2ccc(Cl)cc2)c2cnn(-c3ccccc3)c2n1	i
Cc1cnc(NCc2ccc(C(=O)N(C)C)o2)nc1N(C)C	i
SMILES	FECH inh
CCCn1cnc2nc(CSc3ccccc3NC(=O)c3cccc(Br)c3)cc(=O)n21	+
Cn1c(=O)n(Cc2cccc(Cl)c2)c(=O)c2cnc(-c3cccnc3)nc21	i
COc1ccc(CNc2nc3nc(CNc4ccccc4)cc(=O)n3[nH]2)cc1	i
Cc1ccsc1C(CNC(=O)c1ccc2c(c1)no[n+]2[O-])N(C)C (stereo not given)	i
COc1ccc(N2C(=O)CCS2(=O)=O)cc1S(=O)(=O)Nc1ccccn1	i
CCC(=O)Nc1nc2n(n1)C(c1ccccc1)C=C(c1ccccc1)N2 (stereo not given)	+
CC(=O)Nc1nc2n(n1)C(c1c(F)cccc1Cl)C=C(c1ccc(Cl)cc1)N2 (stereo not given)	i
Cc1cc(C)c(S(=O)(=O)N2CCN(c3nc(C)cc(N4CCCC4)n3)CC2)c(C)c1	i
Cc1ccsc1[C@@H]1CCN(C(=O)c2cc(=O)[nH]c3ccc(F)cc23)C[C@H]1O	i
CN1CCN(C(=O)CN2c3ccc(Br)cc3-c3ccccc3S2(=O)=O)CC1	+
Cc1ccc(C(=O)Nc2nc3n(n2)C(c2ccc(Cl)cc2)C=C(c2ccc(C)cc2)N3)cc1 (stereo not given)	+
Cc1ccc(C2=CC(c3ccc(Cl)cc3)n3nc(NC(=O)CC(C)C)nc3N2)cc1 (stereo not given)	+
O=C(NCc1ccccc1F)c1cccn1-c1nnc(N2CCCCC2)s1	+
CN(Cc1ccccc1C(F)(F)F)Cc1cn[nH]c1C(=O)O	i
COc1cccc(F)c1-c1cc(C(=O)N2CCCC2)ccn1	i
CCCc1nc2nc[nH]n2c(=O)c1NC(=O)NCc1ccc(C)cc1	i
Cc1cccc(N(Cc2nc3nc(C)cc(C)n3n2)C(=O)CC(C)C)c1	i
CCCc1c(C)nc2ncnn2c1Sc1ccc(NC(=O)c2ccccc2)cc1	i
Cc1ccn2c(=O)cc(COc3cccc(NC(=O)c4ccco4)c3)nc2c1	+
Cc1ccccc1NC(=O)CCNC(=O)COc1c(C)ccc(C)c1C	i
COCc1nc2cccnc2n1C1CCN(S(=O)(=O)c2ccc(OC)c(Cl)c2)CC1	i
c1cncc(-c2nc3c(c(NCCN4CCOCC4)n2)CCNC3)c1	i
Cc1cc(C)n2nc(CN(C(=O)c3ccc(C(C)(C)C)cc3)c3cccc(Cl)c3)nc2n1	i
CCN(Cc1ccncc1)C(=O)CSc1n[nH]c(C)n1	i
CCOc1ccc(N(Cc2nc3nc(C)cc(C)n3n2)C(=O)c2ccc(C)cc2)cc1	+
SMILES	FECH inh
CCOc1ccc(CNC(=O)CN2C(=O)CN(C)C(=O)c3ccccc32)cc1OC	i
CC(C)n1cnc2nc(CSc3ccccc3NC(=O)c3ccc(F)c(Cl)c3)cc(=O)n21	i
O=c1cc(CN2CCCC2)nc2nc(NCc3ccc(F)cc3)[nH]n12	i
COc1cccc(-c2cc(N3CCN(S(=O)(=O)c4cc(Cl)ccc4OC)CC3)ncn2)c1	i
Cc1ccc(C(=O)N(Cc2nc3nc(C)cc(C)n3n2)c2ccc(F)cc2)cc1	i
COc1ccc(C2(CNc3ncnc4c3CCNC4)CCCC2)cc1	i
Cc1cccc(C)c1C(=O)N1CC[C@@](C)(O)[C@@H](Cc2ccccc2)C1	+
O=C1Nc2ccccc2C12CCCN(c1noc(-c3ccccc3)n1)C2 (stereo not given)	i
Cc1ccc(-n2ncc3c(-n4nc(C)cc4NC(=O)C4CCCC4)ncnc32)c(C)c1	+

Assay outcomes from PubChem.
